Compounds with a hit are over-represented: about 13% of the library has one in this group of screens.
HCV inh = blocks hepatitis C virus; 3.4% of 340,000 active; Huh7.5.1 HCVcc-Cre infection, luciferase reporter, 44 h; AID 651820; Potency, µM (top dose mostly 41.8 µM), without a hit: top-dose activity change, negative = inhibition, actives largely listed as inhibitors; also: potency is read from the fitted curve at half-maximal effect
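Reporter virus HCVcc-Cre (~0.5 moi) infects cells exposed to compound; seeding density 1,000 cells/well with 4 h settling beforehand. Luminescence, 15 sec read, taken 44 h post-infection following a 15 min RT substrate incubation.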
Pf growth 96h = P. falciparum growth inhibition at 96 hours; P. falciparum luciferase reporter growth, 96 h; Potency, µM (series often up to 28.7 µM), for inactives: at the highest dose activity change, negative = inhibition, hits mostly inhibitors; 6.9% of 320,000 active; AID 504834; also: potency is read from the fitted curve at half-maximal effect
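Two-generation exposure (96 h) targets delayed-death phenotype. Reporter parasites carrying integrated firefly luciferase, in red cells at 2% hematocrit and 0.05% parasitemia final, kept at 37 C, 5% CO2; luminescence loss indicates inhibition.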
HCMV inh = blocks human cytomegalovirus replication. HFF cells, HCMV-luciferase reporter, 72 h; active compounds read low. activity change, negative = inhibition, % at 57.5 µM. 4.5% of 410,000 active; in the data active = activity change below about -60%; inconclusive = no clear call, values can overlap the other calls; inactive = above about -39%
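Two-dose cell screen: HFF monolayers treated with compounds and infected with luciferase-expressing HCMV at 1 PFU/cell, 72 h at 37C, then lysed for luciferase measurement.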
Pf growth 48h = inhibits P. falciparum growth in the first generation, 48 h | P. falciparum luciferase growth in erythrocytes, 48 h | Potency, µM (highest dose often 28.7 µM), without a hit: at the top dose activity change, negative = inhibition, actives largely listed as inhibitors | 5.9% of 310,000 active | AID 504832; also: potency is read from the fitted curve at half-maximal effect
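Luciferase-expressing parasites in RBCs, 2% Hct / 0.1% parasitemia final; RPMI 1640 + 0.5% Albumax; 37 C, 5% CO2, one generation; luminescence read-out, lower signal = inhibition.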
Numbers without * were called inactive; i = inactive; ? = inconclusive; . = not tested or not shown; [ ] = remark or other dose. Unless noted, calls follow the shape of the dose curve; as a rule, active = well fitted inhibition curve with a large enough effect; inconclusive = small, poorly fitted or top-dose-only effect, or another doubt; inactive = no such curve, though single readings can be large or run the other way. % is scaled to controls: 0 for no effect and ±100 for the full control effect.

SMILES | HCV inh | Pf growth 96h | HCMV inh | Pf growth 48h
Cc1cccc(N2CCN(C(=O)c3ccc4nc(N5CCC(C)CC5)sc4c3)CC2)c1C | . | . | 15 | .
CN(C)c1cc2c(cc1NC(=O)c1ccc(F)cc1)n(C)c(=O)n2C | . | . | 21 | .
CCCCn1cc2c(c1-c1cccc(C)c1)c(=O)n(C)c(=O)n2C | 10µM* | ? | 12 | ?
COc1cc(OC)c(C(=O)NC2CCCc3ccccc32)cc1OC (centres undefined) | -2% | ? | 5 | -26%
Cc1ccc(-c2cccc(CN3CCN(C4CCN(C(C)C)CC4)C(CCO)C3)c2)o1 (centres undefined) | 5µM* | 35% | 12 | 10µM*
COc1cc(-c2cc(OC)c3c(C)oc(C)c3c(=O)c2)ccc1OC(=O)c1ccccc1C | . | . | -10 | .
CCc1nccn1CCC(=O)N1CCCC(N2CCN(c3ccccc3C)CC2)C1 (centres undefined) | ? | -16% | -87* | ?
Cc1cc(C)c(S(=O)(=O)N2CCC(N3CCN(Cc4ccc(F)cc4)C(=O)C3=O)CC2)c(C)c1 | . | . | 5 | .
CCOc1ccc2nc(N(CCN(C)C)C(=O)c3cc4ccccc4cc3OC)sc2c1 | -28% | ? | . | ?
CCC(=O)N1CCc2cc(Br)cc(S(=O)(=O)NCC3CCCN3CC)c21 (centres undefined) | ? | 15% | 88 | -2%
COc1cc(C(=O)NCC(c2ccc(F)cc2)N2CCOCC2)ccc1OCc1ccccc1Cl (centres undefined) | ? | 9.3µM* | -21 | 5.2µM*
O=C(Nc1cccc(Cl)c1Cl)c1cc(S(=O)(=O)N2CCCc3ccccc32)ccc1F | . | . | -16 | .
CCCc1n(CC(O)COCC2CC=CCC2)c2ccccc2[n+]1C (centres undefined) | -21% | 35% | -37 | ?
O=C(COCc1cc(-c2ccc3c(c2)OCO3)on1)Nc1cc(Cl)ccc1O | . | . | 11 | .
N#Cc1c(NC(=O)CSc2ncn[nH]2)sc2c1CCCCC2 | ? | . | -64* | 9.3µM*
O=C(NCCCN1CCCC1=O)Nc1ccc(Br)cc1Cl | -4% | 10µM* | 61 | 36%
CCN(CC)C(=O)Cn1c(C)c(/C=C/c2cc[n+](C)cc2)c2ccccc21 | 12% | ? | -3 | 1.7µM*
Cc1cc2nc(CN(Cc3ccccc3)Cc3nc4cc(C)c(C)cc4[nH]3)[nH]c2cc1C | . | . | -12 | .
OC(COc1ccc(OCC(O)CN2CCN(Cc3ccccc3)CC2)cc1)CN1CCN(Cc2ccccc2)CC1 (centres undefined) | ? | . | -18 | .
Cc1ccc(Cn2ccnc2SCC(=O)Nc2ccc3c(c2)OCO3)cc1 | . | . | -29 | .
COc1cc2nc(SCc3ccc(C)cc3)n3nc(CCn4nc(C)cc4C)nc3c2cc1OC | . | . | 9 | .
O=C1c2cc(F)ccc2-n2c1nc1ccccc1c2=O | 2.5µM* | 0.029µM* | -83* | 0.033µM*
Cc1cccc(Nc2ccccc2C(=O)O)c1C | 2%[8.37 µM] | ? | -63* | 18%
COc1ccc(C2=C(N)c3ccccc3C2=O)cc1 | 13% | 10µM* | 14 | -5%
CCC(=O)N1CCc2cc(Br)cc(S(=O)(=O)N3CCCC(C(=O)O)C3)c21 (centres undefined) | 15% | 26% | 11 | -11%
SMILES | HCV inh | Pf growth 96h | HCMV inh | Pf growth 48h
COc1ccc(NC(=O)NC[C@@H]2CC[C@@H](Cc3ccc(-c4ccccc4)cc3)O2)cc1 | 4.5µM* | . | -27 | .
COc1cc(CN2CCCC(N3CCc4ccccc4C3)C2)c(Cl)cc1O (centres undefined) | 10% | 2.9µM* | 26 | ?
COc1cc2cc(Br)cc(Br)c2nc1C | 11µM* | 1% | -10 | .
C/C(=N\NC(=O)c1nn(C)c(C)c1Br)c1ccc(NC(=O)C2CCCC2)cc1 | ? | 13µM* | 94 | -18%
Cc1ccc(C(=O)N/C(=C\c2cccs2)C(=O)NC2CCCCC2)cc1 | 0% | 4.1µM* | -4 | .
N#Cc1ccccc1NC(=O)CSC1=Nc2ccccc2C2CC=NN12 (centres undefined) | -12% | 5% | -60* | -21%
COc1ccc2nc(C)cc(N/N=C/c3ccccc3)c2c1 | 10µM* | 0.15µM* | . | 0.15µM*
COc1cccc(-c2noc(COc3cccc(C)c3C)n2)c1 | . | . | 29 | .
O=C(N[C@@H](Cc1ccccc1)C(=O)OCc1ccccc1)c1nc[nH]c1C(=O)N1CCNCC1 | 27% | . | -84* | .
O=C(CSc1nc(=O)n(CCN2CCOCC2)c2c1CCC2)Nc1ccccc1 | . | . | -11 | .
COc1ccc(Cl)cc1N1CC(C(=O)Nc2nccs2)CC1=O (centres undefined) | ? | ? | -67* | -18%
COc1ccccc1NC(=O)c1c(-c2ccc(C)cc2)nnc2ccccc12 | . | . | 0 | .
COC(=O)c1cccc(Nc2c(-c3ccc(SC)cc3)nc3nc[nH]n23)c1 | . | . | 80 | .
Cc1cc(N/N=C/c2ccncc2)nc2ccccc12 | ? | ? | 55 | ?
C/C(N)=C(/C#N)C(=O)CSc1nc2ccccc2c(=O)n1Cc1ccc(C)cc1 | -8% | ? | ? | ?
COc1cccc(-c2noc(N)c2C#N)c1 | 9% | -3% | -3 | 7.4µM*
C/C(=N\NC(=O)c1cc(-c2cccnc2)nc2ccccc12)c1ccc(O)cc1O | 4µM* | ? | -94* | 9.3µM*
CCN(CCCNC(=O)CCn1c(=O)[nH]c2ccccc2c1=O)c1ccccc1 | -8% | 7% | -8 | .
CCN1CCN(Cc2ccc(NC(=O)c3ccc(C)c(NC(=O)c4cc(-c5ccc(Br)cc5)n[nH]4)c3)cc2C(F)(F)F)CC1 | ? | 1.9µM* | ? | 1µM*
Cc1cc(C)cc(N=c2c([N+](=O)[O-])nn(-c3cccc(Cl)c3)n2O)c1 | ? | 3.7µM* | 4 | .
C(=NN1CCCCCC1)c1ccc2ccccc2n1 | -1% | . | -92* | .
Cc1ccc(-n2nnnc2SCn2nnc3ccccc3c2=O)cc1 | -21% | . | 24 | 131%
O=C(NCc1ccccn1)Nc1ccccc1 | 11% | -17% | -1 | 103%
CCc1cccc(NC(=O)C(NS(=O)(=O)c2ccc3nc(C)sc3c2)C(C)C)c1 (centres undefined) | . | . | -6 | .
COc1ccc(OC)c(CN2C(=O)c3ccccc3C2C(=O)NCC2CCCO2)c1 (centres undefined) | 23% | ? | ? | ?
